Assay outcomes deposited in PubChem BioAssay by several laboratories.
aSyn 5UTR inh = MLPCN primary screen, SNCA 5' untranslated region; 0.82% of 300,000 active; inhibition, % (tested at 7.5 µM); alpha-synuclein 5'UTR reporter, inhibitor activity; in the data active = inhibition above about 60%;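 note: H4 neuroglioblastoma cells stably carrying SNCA 5'UTR luciferase fusion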
IEC-6 cytotox = kills IEC-6 intestinal cells in KLF5 counter-screen. IEC-6 cytotoxicity, luminescence viability. 0.78% of 290,000 active. inhibition, % at 5 µM. AID 1825; in the data active = inhibition above about 22%
SKKanGAS inh = blocks kanamycin growth of S. pyogenes SKKanGAS strain. BacTiter-Glo, 6 h. inhibition, % at 7.5 µM. 1.3% of 300,000 active. AID 1662;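 active = mean replicate score, as percent of positive control median, at least 50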;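 note: strain carries kanamycin resistance gene driven by streptokinase promoter and grows in 40 µg/ml kanamycin; loss of luminescence reflects streptokinase promoter inhibition or plain growth inhibition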
KLF5 inh = inhibitors of KLF5 expression; DLD-1 KLF5 promoter-luciferase reporter, luminescence; inhibition, % at 5 µM; 0.23% of 290,000 active; AID 1700;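 active = inhibition above a per-plate limit of that plate's mean compound inhibition plus 3 SD, cut at about 60% in these data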;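 note: higher means less KLF5 promoter-driven luciferase light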
CSC inhib = cancer stem cell inhibition. cancer stem cell-like cells viability, luminescence. inhibition, % at 7.5 µM. 1.1% of 300,000 active. AID 2717; in the data active = inhibition above about 75%; tested in HMLE shEcad cells
Each line names hits and unclear results; the compound was inactive in the other large screens. Rows were chosen to be rich in hits. Some 3% of all compounds tested hit in one or more screens of this group.

O=C1NCCCc2c1oc1ccc(O)cc21	none
CCOC(=O)C1CCCN(C(=O)c2cccc(NC(=O)C(CC)CC)c2)C1 (stereo not given)	none
CCN1CCN(Cc2ccc(NC(=O)c3ccc(C)c(NC(=O)c4ccnnc4)c3)cc2C(F)(F)F)CC1	none (no result: IEC-6 cytotox, KLF5 inh)
CCOC(=O)N1CCN(Cc2ccc(O)c3ncccc23)CC1	none
CCOc1ccccc1NC(=O)COC(=O)COc1c(Cl)cc(Cl)c2ccc(C)nc12	none (no result: IEC-6 cytotox, KLF5 inh)
COc1cc2sc(-c3ccccc3OC)c(-c3ccc(OCCN4CCCCC4)cc3)c2cc1OC	CSC inhib 104 (no result: aSyn 5UTR inh, IEC-6 cytotox, SKKanGAS inh, KLF5 inh)
CCOC(=O)c1c(-c2ccc(-c3ccccc3)cc2)csc1NC(=O)CCN1CCOCC1	CSC inhib 105
COc1ccc(-c2csc(N3CCN(c4cc(C)nc5ccccc45)CC3)n2)cc1OC	CSC inhib 95
Cc1cc(C)n(-c2nc3c(c(=O)[nH]c(=O)n3C)n2CC(O)COc2ccc(Cl)cc2Cl)n1 (stereo not given)	aSyn 5UTR inh 73.2
O=C(O)c1ccc(N2C(=O)/C(=C/c3ccc(-c4ccc([N+](=O)[O-])cc4)o3)C=C2c2ccccc2)cc1	SKKanGAS inh 104
CC(=O)Nc1ccc(/C=N/Nc2nc3ccccc3[nH]2)cc1	none
O=C1NN(c2ccccc2)C(=O)/C1=C/c1ccc(-c2ccc(C(=O)O)cc2)o1	none
COc1cccc(Oc2nc(-c3ccncc3)nc3ccccc23)c1	none
CC(C)Cn1c(/C=N/Nc2nc3ccccc3[nH]2)nc2ccccc21	SKKanGAS inh 97 (no result: CSC inhib)
CC#CCN1c2ccccc2[C@]23C[C@@H](C(=O)OC)N(C(=O)NC4CCCCC4)C2=NC(C(=O)OC)=C(C(=O)OC)[C@H]13	none (no result: IEC-6 cytotox, KLF5 inh)
CC1=NN(c2nc(-c3ccc(Cl)cc3)cs2)C(=O)C1	CSC inhib 123
COc1cc(C(=O)OCC(=O)NCCN2C(=O)CSC2=O)ccc1OCc1c(C)noc1C	none
Cn1c(/C=N/Nc2nc3ccccc3[nH]2)nc2ccccc21	none
CCOC(=O)C(=O)NNc1ccc(F)cc1	CSC inhib 101
CCN1CCN(C(=O)CCc2nnc3ccc(N4CCN(c5cccc(OC)c5)CC4)nn23)CC1	none
N=c1c2c(ncn1Cc1ccco1)Oc1cc(O)ccc1C2c1ccccc1 (stereo not given)	none
CCOC(=O)/C(C#N)=N/Nc1c(C)n(C)n(-c2ccccc2)c1=O	none
CCCNS(=O)(=O)c1cc(CN2C(=O)c3cccnc3C2=O)ccc1OC	none
Cc1cc(=O)[nH]c2sc(C(=O)N3c4ccccc4CC3C)c(N)c12 (stereo not given)	none (no result: aSyn 5UTR inh, IEC-6 cytotox, SKKanGAS inh, KLF5 inh)
COc1ccc2c(c1OC)C(=O)OC2C1c2c(cc3c(c2OC)OCO3)CCN1C (stereo not given)	none
O=C(Nc1cccc(Cl)c1)Nc1cc(S(=O)(=O)N2CCCCC2)ccc1Cl	SKKanGAS inh 54, CSC inhib 87
CC(C)(C)c1ccc(-c2nc(C#N)c(NCCCn3ccnc3)o2)cc1	CSC inhib 88
Cc1ccc(C(=O)O/N=C(\N)c2ccccn2)cc1	aSyn 5UTR inh 65
Cc1cccc(C(=O)CC(=O)c2cc(Cl)ccc2O)c1	aSyn 5UTR inh 64, SKKanGAS inh 94
C=C1CCN([C@@H](CC(C)C)C(=O)Nc2nc3ccc(Cl)cc3s2)S(=O)(=O)c2ccccc21	CSC inhib 102 (no result: IEC-6 cytotox, KLF5 inh)
C=C(C)[C@@H]1CC[C@]2(C(=O)O)CC[C@]3(C)[C@H](CC[C@@H]4[C@@]5(C)CC[C@H](O)C(C)(C)[C@@H]5CC[C@]43C)[C@@H]12	CSC inhib 84 (no result: IEC-6 cytotox, KLF5 inh)
O=C(NNc1c(Cl)cccc1Cl)c1c(F)cccc1Cl	SKKanGAS inh 51
CC1=NN(c2nc(-c3ccc(C)cc3)cs2)C(=O)C1N=Nc1cccc(O)c1 (stereo not given)	none
Cc1ccccc1Cn1c(C(=O)OC(C)C)cc2c1ccn2C	none
CCc1oc2ccccc2c1C(=O)c1cc(Br)c(O)c(Br)c1	SKKanGAS inh 50, CSC inhib 85
C/C(=N\NC(=O)c1cc(-c2cccc([N+](=O)[O-])c2)n[nH]1)c1ccccc1O	SKKanGAS inh inconclusive, CSC inhib 80
COC(=O)c1[nH]c2c(c1C)C(=O)CC(c1ccc(OC)cc1)C2 (stereo not given)	none
Cc1ccc(C)c(NC(=S)N/N=C2/CCCCc3ccccc32)c1	SKKanGAS inh 55
O=C(O)c1cccc(-n2c(-c3cnccn3)n[nH]c2=S)c1	none
Cc1ccc(S(=O)(=O)c2nc(-c3ccccc3Br)oc2N(C)C)cc1	none
O=c1cnnc(SCc2ccc([N+](=O)[O-])cc2)[nH]1	none (no result: SKKanGAS inh)
Cc1ccc(O)c(C(=O)CC(=O)c2cccc(F)c2)c1	SKKanGAS inh 81
COc1ccc(OC)c(N/C(C)=C/C(=O)c2ccccc2)c1	none
CC(C)(C)CC(=O)Nc1nnc(C(F)(F)F)s1	none
CCC[C@H](CN[C@@H](CNC)[C@H](C)O)NCCc1ccc(OC)cc1	none
